From PubChem BioAssay (Tox21)
Records with an inconclusive call do not appear. Calls of active or inactive are those of the source. Unless noted, the call rests on the fitted dose curve.

Legend:
[1] = Nuclear factor erythroid 2-related factor 2/antioxidant responsive element (Nrf2/ARE) small molecule agonists: qHTS cell viability counter screen in human keratinocytes (AID 1919968; active means well fitted cell-killing curve with a large enough effect in the repeat runs; further: nearly all actives have a fitted effect of over 55% in size; further: potency means the concentration at half of the fitted maximal effect)
Method in brief: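 Cells of the KeratinoSens line were plated at 1,500 per well and left for 5 h before compound transfer from DMSO stocks. After a 23 h incubation (37 C, 5% CO2), CellTiter-Fluor was added. Signal was taken as fluorescence intensity 1 h later.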

[2] = Nuclear factor erythroid 2-related factor 2/antioxidant responsive element (Nrf2/ARE) small molecule agonists: luciferase reporter gene qHTS assay in human keratinocytes (AID 1919969); further: nearly all actives have a fitted effect of over 35% in size; further: potency means the concentration at half of the fitted maximal effect
[3] = biological target: Gonadotropin-releasing hormone receptor (Homo sapiens) (UniProt P30968); experiment: Human gonadotropin-releasing hormone receptor (GnRHR) small molecule agonists, calcium flux assay in GnRHR-HEK293 cells (AID 1920063); further: nearly all actives have a fitted effect of over 35% in size
Method in brief: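 Compounds dissolved in DMSO are pin-transferred onto dye-loaded GnRHR-HEK293 cells, which were seeded 18 h before at 37 C/5% CO2. Calcium signal is read as fluorescence intensity at 1 s intervals for 3 min.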

[4] = p53 small molecule agonists, cell-based qHTS assay with rat liver microsomes (AID 1963578)
Method in brief: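 Read-out is beta-lactamase reporter fluorescence (LiveBLAzer, 2 h, room temperature, dark) in p53RE-bla cells treated 16 h at 37 C with compound, rat liver microsomes and NADPH, both 0.5 mg/mL final.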

[5] = p53 small molecule agonists, cell-based qHTS assay with human liver microsomes: qHTS cell viability counter screen (AID 1963579); further: nearly all actives have a fitted effect of over 45% in size
Method in brief: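 Cells carrying the p53 response-element beta-lactamase reporter are treated for 16 h at 37 C with test compounds in the presence of human liver microsomes and NADPH (both 0.5 mg/mL final); ATP-based CellTiter-Glo luminescence then reports viability.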

[6] = p53 small molecule agonists, cell-based qHTS assay: qHTS cell viability counter screen (AID 1963581); further: nearly all actives have a fitted effect of over 45% in size; further: potency means the concentration at half of the fitted maximal effect
Method in brief: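 ATP content measured by luminescence in HCT-116 p53RE-bla cells treated 16 h at 37 C, same wells as the reporter screen.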

[7] = p53 small molecule agonists, cell-based qHTS assay (AID 1963582; active means well fitted activation curve with a large enough effect in the signal ratio in the repeat runs, not every such curve was filed as active; the % refers to the signal ratio; further: potency means the concentration at half of the fitted maximal effect)
Method in brief: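 16 h compound exposure (37 C) of p53 response element–bla cells, preceded by 5 h recovery at 37 C/5% CO2; read-out via LiveBLAzer B/G FRET substrate, 2 h RT, fluorescence intensity.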

[8] = biological target: 5-hydroxytryptamine receptor 2A (Homo sapiens) (UniProt P28223); experiment: 5-hydroxytryptamine receptor 2A (HTR2A) small molecule agonists, cell-based qHTS assay (AID 1963587); further: nearly all actives have a fitted effect of over 30% in size
Method in brief: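 CHO cells stably expressing human HTR2A, plated 18 h, loaded with calcium dye 1 h at 37 C. Agonist mode: compounds added and intracellular calcium fluorescence recorded kinetically for 2 min at 1 sec intervals.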

[9] = biological target: Muscarinic acetylcholine receptor M1 (Homo sapiens) (UniProt P11229); experiment: Cholinergic receptor muscarinic 1 (CHRM1) small molecule agonists, cell-based qHTS assay (AID 1963589); further: nearly all actives have a fitted effect of over 35% in size
Method in brief: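 Homogeneous fluorescence calcium flux, agonist mode. Human M1-expressing CHO cells; compound dosed at 15 concentrations, three independent runs; signal sampled every 1 sec.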

[10] = biological target: Beta-2 adrenergic receptor (Homo sapiens) (UniProt P07550); experiment: Adrenergic beta2 receptor (ADRB2) small molecule antagonists, cell-based qHTS assay (AID 1963592); further: series mostly up to about 92 µM; nearly all actives have a fitted effect of over 50% in size
Method in brief: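 Assay format: CHO-ADRB2 cells, 18-20hr seeding at 37C/5% CO2, then compound plus 1nM isoproterenol agonist mix for 0.5hr RT. Homogeneous time-resolved fluorescence cAMP detection after 1hr, expressed as 665/615 nm ratio.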

[11] = biological target: Beta-2 adrenergic receptor (Homo sapiens) (UniProt P07550); experiment: Adrenergic beta2 receptor (ADRB2) small molecule agonists, cell-based qHTS assay (AID 1963593);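 further: CHO cells stably overexpressing human ADRB2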
Method in brief: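 CHO cells stably over-expressing ADRB2 were plated overnight at 37C, then dosed with compounds plus a stimulation mix containing 100uM IBMX and 25uM Ro-20-1724 for 0.5hr at room temperature. cAMP was measured by HTRF competition, 1hr.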

[12] = biological target: D(2) dopamine receptor (Homo sapiens) (UniProt P14416); experiment: Dopamine D2 receptor (DRD2) small molecule agonists, cell-based qHTS assay (AID 1963594); further: nearly all actives have a fitted effect of over 35% in size
Method in brief: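 HEK293 cells stably expressing human DRD2, pre-treated with PDE inhibitor Ro20-1724 (0.1 mM final) and compound 10 min at room temperature, then stimulated with NKH477 (200nM […]) for 30 min. cAMP read by HTRF (665/620 nm).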

[13] = p53 small molecule agonists, cell-based qHTS assay with human liver microsomes (AID 1963577)
Method in brief: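 Compounds act here after metabolic activation: human liver microsomes and NADPH, both at 0.5 mg/mL final, were co-added to p53RE-bla cells. Incubation ran 16 h at 37 C, followed by LiveBLAzer detection.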

[14] = p53 small molecule agonists, cell-based qHTS assay with rat liver microsomes: qHTS cell viability counter screen (AID 1963580); further: nearly all actives have a fitted effect of over 45% in size
Method in brief: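 Cytotoxicity counter screen: intracellular ATP measured by CellTiter-Glo luminescence in the same wells as the beta-lactamase reporter read, on HCT-116 p53RE-bla cells exposed 16 h at 37 C to compounds with rat liver microsomes and NADPH, each 0.5 mg/mL final.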

[15] = G protein-coupled receptor (GPCR) small molecule agonists, calcium flux assay: HEK293 wild type cell line counter screen (AID 1920065)
Method in brief: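 Tox21 10K compounds, 15 concentrations each in triplicate, pin-transferred in DMSO onto dye-loaded cells; kinetic read at 480/540 nm for 3 min, 1 s intervals.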

[16] = biological target: 5-hydroxytryptamine receptor 2A (Homo sapiens) (UniProt P28223); experiment: 5-hydroxytryptamine receptor 2A (HTR2A) small molecule antagonists, cell-based qHTS assay (AID 1963586); further: nearly all actives have a fitted effect of over 45% in size
Method in brief: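 CHO cells stably expressing human HTR2A were plated for 18 h at 37 C, then loaded with calcium dye for 1 h. Compounds were preincubated 5 min at room temperature before DOI (4 nM solution) was added. Kinetic fluorescence was read for 3 min.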

[17] = biological target: Muscarinic acetylcholine receptor M1 (Homo sapiens) (UniProt P11229); experiment: Cholinergic receptor muscarinic 1 (CHRM1) small molecule antagonists, cell-based qHTS assay (AID 1963588); further: nearly all actives have a fitted effect of over 40% in size
Method in brief: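 Compounds were tested at 15 concentrations in three independent runs. Dye-loaded CHRM1-CHO cells were exposed 5 min at room temperature before stimulation by acetylcholine added at 50nM. Intracellular calcium was read kinetically on FDSS for 3 min.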

[18] = biological target: D(2) dopamine receptor (Homo sapiens) (UniProt P14416); experiment: Dopamine D2 receptor (DRD2) small molecule antagonists, cell-based qHTS assay (AID 1963595; active means well fitted inhibition curve with a large enough effect in the signal ratio in the repeat runs, with a control signal flat; the % refers to the signal ratio)
Method in brief: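 Human DRD2 antagonist qHTS measuring cAMP by HTRF. The cells are exposed to compound for 10 min, then to NKH477 (200 nM) and quinpirole (12 nM) for 30 min at RT, with Ro20-1724 (0.1 mM) present throughout.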

[19] = cAMP Responsive Elements (CRE) small molecule agonists, cell-based qHTS assay (AID 1963590)
Method in brief: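 HEK 293T cells stably bearing CRE-bla were plated at 2,000 cells per well and rested 18 h. Compounds, positive controls or DMSO were added for 3 h at 37 C. LiveBLAzer B/G substrate was then loaded for 2 h at room temperature.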

[20] = cAMP Responsive Elements (CRE) small molecule antagonists, cell-based qHTS assay (AID 1963591; active means well fitted inhibition curve with a large enough effect in the signal ratio in the repeat runs, not every such curve was filed as active; the % refers to the signal ratio)
Method in brief: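 First, CRE-bla HEK293T cells settled 18 h at 37 C. Next, compound and 0.25 uM final NKH477 were applied for 3 h. Last, LiveBLAzer B/G substrate was loaded for 2 h at room temperature.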

Measured: Potency

Chain of 5-hydroxytryptamine receptor 2A (Homo sapiens) (P28223 whole entry, looked up): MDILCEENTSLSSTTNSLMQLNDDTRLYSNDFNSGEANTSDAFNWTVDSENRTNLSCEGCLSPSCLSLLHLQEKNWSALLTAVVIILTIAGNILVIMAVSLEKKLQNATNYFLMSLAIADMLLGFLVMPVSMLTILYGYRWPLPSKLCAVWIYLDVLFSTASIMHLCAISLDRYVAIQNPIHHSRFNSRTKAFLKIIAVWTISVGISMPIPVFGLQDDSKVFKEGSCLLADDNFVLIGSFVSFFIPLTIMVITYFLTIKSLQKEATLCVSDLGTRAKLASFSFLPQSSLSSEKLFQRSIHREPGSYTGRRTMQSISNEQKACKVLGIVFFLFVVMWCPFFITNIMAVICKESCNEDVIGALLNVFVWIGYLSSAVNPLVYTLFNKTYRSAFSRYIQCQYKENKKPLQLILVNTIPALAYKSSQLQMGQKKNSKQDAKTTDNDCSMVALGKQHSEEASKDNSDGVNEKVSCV
Chain of Gonadotropin-releasing hormone receptor (Homo sapiens) (P30968 whole entry, looked up): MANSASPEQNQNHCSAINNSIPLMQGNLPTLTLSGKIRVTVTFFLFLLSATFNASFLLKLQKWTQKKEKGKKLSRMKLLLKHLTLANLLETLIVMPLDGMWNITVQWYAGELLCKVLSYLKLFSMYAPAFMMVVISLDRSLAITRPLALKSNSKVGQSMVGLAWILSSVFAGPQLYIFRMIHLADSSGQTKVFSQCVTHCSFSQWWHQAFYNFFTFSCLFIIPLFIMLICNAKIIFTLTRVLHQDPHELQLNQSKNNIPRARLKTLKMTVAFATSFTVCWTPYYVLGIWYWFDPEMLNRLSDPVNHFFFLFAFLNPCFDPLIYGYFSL
Chain of Beta-2 adrenergic receptor (Homo sapiens) (P07550 whole entry, looked up): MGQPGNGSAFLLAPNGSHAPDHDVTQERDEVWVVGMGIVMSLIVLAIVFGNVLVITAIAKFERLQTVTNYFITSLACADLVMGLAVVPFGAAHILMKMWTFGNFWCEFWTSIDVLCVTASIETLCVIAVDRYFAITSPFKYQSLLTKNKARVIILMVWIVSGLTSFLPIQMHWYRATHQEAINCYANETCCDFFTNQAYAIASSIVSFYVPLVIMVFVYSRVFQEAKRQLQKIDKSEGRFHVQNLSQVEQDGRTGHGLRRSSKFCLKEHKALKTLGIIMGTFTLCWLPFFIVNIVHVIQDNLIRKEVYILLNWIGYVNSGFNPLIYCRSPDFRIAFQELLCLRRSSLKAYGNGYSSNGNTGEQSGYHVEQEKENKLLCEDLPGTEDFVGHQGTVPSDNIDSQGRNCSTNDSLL
Chain of D(2) dopamine receptor (Homo sapiens) (P14416 whole entry, looked up): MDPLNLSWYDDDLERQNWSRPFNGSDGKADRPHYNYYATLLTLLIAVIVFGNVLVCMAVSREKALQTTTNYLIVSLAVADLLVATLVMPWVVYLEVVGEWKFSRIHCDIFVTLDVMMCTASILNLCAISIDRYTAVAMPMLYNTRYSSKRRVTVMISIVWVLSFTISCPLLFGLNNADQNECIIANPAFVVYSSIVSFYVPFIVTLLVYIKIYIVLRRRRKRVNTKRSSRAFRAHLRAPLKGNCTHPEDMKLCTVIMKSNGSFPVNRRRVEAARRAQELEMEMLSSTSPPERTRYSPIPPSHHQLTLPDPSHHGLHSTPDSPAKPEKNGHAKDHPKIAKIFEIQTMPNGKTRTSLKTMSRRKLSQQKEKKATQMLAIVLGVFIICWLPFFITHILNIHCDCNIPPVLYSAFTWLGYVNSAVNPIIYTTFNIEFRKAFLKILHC
Chain of Muscarinic acetylcholine receptor M1 (Homo sapiens) (P11229 whole entry, looked up): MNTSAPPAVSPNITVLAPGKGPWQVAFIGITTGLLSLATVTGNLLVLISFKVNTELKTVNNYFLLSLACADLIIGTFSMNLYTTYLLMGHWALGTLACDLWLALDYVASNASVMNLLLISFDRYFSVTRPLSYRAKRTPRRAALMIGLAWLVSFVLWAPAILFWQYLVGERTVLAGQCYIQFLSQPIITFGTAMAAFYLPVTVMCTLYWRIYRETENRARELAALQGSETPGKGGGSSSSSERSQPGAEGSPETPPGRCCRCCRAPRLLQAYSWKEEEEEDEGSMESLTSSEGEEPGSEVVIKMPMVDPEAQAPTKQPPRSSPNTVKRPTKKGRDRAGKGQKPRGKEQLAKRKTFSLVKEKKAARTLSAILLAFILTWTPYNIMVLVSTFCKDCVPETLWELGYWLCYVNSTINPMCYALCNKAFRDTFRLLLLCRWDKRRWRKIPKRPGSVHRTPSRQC

CCCN(CCC)c1c([N+](=O)[O-])cc(C(F)(F)F)c(N)c1[N+](=O)[O-]
inactive: [2] | [3] | [4] | [5] | [7] | [8] | [9] | [10] | [11] | [12]
active: [1] 24.3 µM | [6] 18.2 µM

NC1CCN(c2nc3c(cc2F)c(=O)c(C(=O)O)cn3-c2ccc(F)cc2F)C1 (stereo unspecified)
inactive: [1] | [2] | [3] | [13] | [14] | [6] | [7] | [12]

O=C(C1CCCCC1)N1CC(=O)N2CCCc3ccccc3C2C1 (stereo unspecified)
not listed: [11] | [19] | [20]
inactive: all other assays above

Cc1cc(CCCOc2c(C)cc(-c3noc(C(F)(F)F)n3)cc2C)on1
active: [2] 11.9 µM
not listed: [7] | [10] | [11] | [12]
inactive: all other assays above

O=C(O)c1c(O)c(-c2ccccc2)nc2ccccc12
active: [7] 19.9 µM
not listed: [11]
inactive: all other assays above

N#Cc1ccc(CC(=O)c2cccc(C(F)(F)F)c2)cc1
not listed: [4] | [5] | [6] | [10] | [11] | [15]
inactive: all other assays above

C#Cc1ccc(-c2ccccc2F)cc1
not listed: [16]
inactive: all other assays above

C[C@H](N)C(=O)N[C@@H](C)C(=O)NC1[C@H]2CN(c3nc4c(cc3F)c(=O)c(C(=O)O)cn4-c3ccc(F)cc3F)C[C@@H]12 (stereo partly specified)
not listed: [11] | [18] | [19] | [20]
inactive: all other assays above
